From PubChem
Sampled rows, rich in hits. Any-hit rate of the full collection: about 3.2%.
VDR inh = vitamin D3 receptor (human) inhibition; actives 0.93% (n = 400,000); P11473; Potency, µM, actives largely listed as inhibitors; VDR-SRC2-3 peptide fluorescence polarization, 2 h
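Inhibition of the VDR/SRC2-3 peptide interaction is quantified by fluorescence polarization. Compounds (23 nl, pintool) incubate with the reagents for 2 hours at ambient room temperature.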
PLK1 PBD block = blocks phosphopeptide binding to human PLK1 polo-box domain | Plk1 PBD binding of FITC phosphopeptide, fluorescence polarization | Potency, µM, most hits filed as inhibitors | P53350 | actives 2.8% (n = 360,000); further: series mostly up to about 57 µM; nearly all actives have a fitted effect of over 65% in size
USP2a block = inhibitors of human ubiquitin-specific protease USP2a. O75604. USP2 core, Ub-CHOP2 coupled fluorogenic reporter, 485/531. Potency, µM (series often up to 38.3 µM), hits mostly inhibitors. actives 0.01% (n = 330,000). AID 463254
Target sequence (O75604 whole entry, looked up): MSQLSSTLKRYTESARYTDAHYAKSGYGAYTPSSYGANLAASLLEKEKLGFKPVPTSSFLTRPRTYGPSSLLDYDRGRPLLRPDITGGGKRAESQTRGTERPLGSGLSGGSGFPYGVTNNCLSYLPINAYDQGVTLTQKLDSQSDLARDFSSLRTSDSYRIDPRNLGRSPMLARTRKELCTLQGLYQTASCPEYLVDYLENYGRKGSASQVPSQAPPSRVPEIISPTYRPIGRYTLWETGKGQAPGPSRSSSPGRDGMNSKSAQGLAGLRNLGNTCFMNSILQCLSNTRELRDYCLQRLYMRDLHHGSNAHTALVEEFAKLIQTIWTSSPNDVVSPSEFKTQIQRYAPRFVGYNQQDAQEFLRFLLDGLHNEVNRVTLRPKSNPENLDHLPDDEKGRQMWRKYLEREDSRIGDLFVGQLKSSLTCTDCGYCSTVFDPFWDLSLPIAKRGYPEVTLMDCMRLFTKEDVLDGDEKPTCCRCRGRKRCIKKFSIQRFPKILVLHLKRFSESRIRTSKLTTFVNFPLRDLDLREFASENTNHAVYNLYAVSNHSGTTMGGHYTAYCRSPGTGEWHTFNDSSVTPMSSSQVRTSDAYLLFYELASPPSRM
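USP2 core (10nM final) preincubated 30min RT with compound in 20mM Tris-HCl pH 8.0, 2mM CaCl2, 2mM beta-mercaptoethanol, 0.05% CHAPS; 25nM Ub-CHOP2 plus 25nM reporter substrate added, fluorescence (Ex485/Em531) read after 60min.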
USP1 inh = USP1/UAF1 (human) deubiquitinase inhibition | actives 0.23% (n = 390,000) | recombinant USP1/UAF1, Ub-Rhodamine cleavage fluorescence | O94782 | Potency, µM (series often up to 57.1 µM), most hits filed as inhibitors; further: nearly all actives have a fitted effect of over 60% in size
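High-throughput fluorogenic screen: 1nM USP1/UAF1 complex, Ub-Rho substrate 150nM final, 50mM HEPES pH 7.8 with 0.5mM EDTA, 0.1 mg/ml BSA, 1mM TCEP and 0.01% Tween-20.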
Coupling enz = counter-screen for Giardia aldolase inhibitors: coupling enzyme system | coupling enzyme system counterscreen, AmpLite Red fluorescence | actives 0.67% (n = 290,000) | activity change, negative = inhibition, % at 58.2 µM, hits read low | AID 2472; in the data active means activity change below about -30%
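Counterscreen of the coupled detection system alone, without aldolase: glyceraldehyde-3-phosphate coupling enzymes plus AmpLite Red readout. Compounds at 57.5 uM final, 10 min RT preincubation, 20 min RT reaction, fluorescence 525/598 nm.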
GALK inhibitor = inhibitors of human galactokinase; P51570; Purified GALK, Kinase-Glo residual ATP luminescence; Potency, µM (doses to about 57.5 µM), actives largely listed as inhibitors; actives 0.007% (n = 270,000)
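Luminescence from leftover ATP (Ultra-Glo luciferase/luciferin) served as read-out after a 1 h room-temperature reaction of 5 nM GALK with 35 uM ATP and 100 uM galactose.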
VDR inh confirm = confirmation of human vitamin D receptor inhibitors; shares compounds with VDR inh; VDR-coactivator inhibition assay, qHTS confirmation; Potency, µM, usual class: inhibitors; actives 89% (n = 840); AID 602199
VDR FP = confirmation of human VDR-coactivator binding inhibitors, fluorescein label; Potency, µM (doses to about 57.1 µM), hits mostly inhibitors; actives 48% (n = 840); shares compounds with VDR inh; VDR-coactivator binding, fluorescein fluorescence polarization
VDR bla = confirmation of human vitamin D receptor inhibitors in reporter cells; VDR beta-lactamase reporter cells, FRET ratio; cells co-treated with VDR agonist LG190178; Potency, µM (highest dose often 46.1 µM), hits mostly inhibitors; shares compounds with VDR inh; actives 23% (n = 840)
VDR viability = cell toxicity, VDR inhibitor hit counter-screen; Potency, µM (doses to about 48.3 µM), usual class: cytotoxic; cytotoxicity counter-screen, cell viability, qHTS; actives 18% (n = 840); AID 602204; shares compounds with VDR inh; further: nearly all actives have a fitted effect of over 75% in size
A number is an active result; 0 = inactive; ? = inconclusive; - = no result given. Unless noted, the call rests on the fitted dose curve; in most records, active means well fitted curve in the direction sought with a large enough effect; inconclusive means small, poorly fitted or top-dose-only effect, or another doubt; inactive means no such curve, though single readings can be large; an effect the other way counts as inactive or inconclusive.

SMILES	VDR inh	PLK1 PBD block	USP2a block	USP1 inh	Coupling enz	GALK inhibitor	VDR inh confirm	VDR FP	VDR bla	VDR viability
O=[N+]([O-])c1c(Nc2ccc(O)cc2)cc(Cl)c2nonc12	?	1.7µM	0	?	0	0	2.5	2µM	?	9.5µM
O=C(O)COc1ccc2c(c1)O/C(=C\c1cccs1)C2=O	0	0	0	0	0	-	-	-	-	-
O=C(Cc1ccccc1)Nc1sc2c(c1C(=O)Nc1ccc(Cl)cc1)CCCC2	28µM	-	-	0	-	-	3.2	2.2µM	0	0
COc1ccc(Br)cc1/C=N/Nc1cccc(C(=O)O)c1	0	?	0	0	0	0	-	-	-	-
CC(=O)NC1C(=O)N(CCN2CCOCC2)c2ccc(Br)cc21 (stereo unspecified)	?	0	0	0	0	0	-	-	-	-
CCCCCC1C(=O)N2C=C(c3ccccc3)c3ccccc3N2C1=O (stereo unspecified)	22.4µM	?	-	0	-	-	4.74	3.98µM	0	0
Cc1cc(C(Br)(Br)Br)nc2ccccc12	-	-	-	-	-	-	14.1	14.1µM	13µM	16.8µM
O=[N+]([O-])c1c(Nc2ccccn2)cc(Cl)c2nonc12	?	0	0	0	-57	-	3.4	?	3.7µM	5.8µM
C=C(C)[C@@H]1C2=CC(C(=O)OC)=C(C[C@@H](C(=C)C)[C@H]3O[C@H]3C3=C[C@H]1OC3=O)O2	20µM	-	-	-	-	-	7.08	14.1µM	?	16.8µM
COc1ccc(CN2CCN(c3ccccc3OC)CC2)c(OC)c1	0	0	0	0	0	0	-	-	-	-
CC1=NNC(=O)/C1=C\c1cn(-c2ccccc2)nc1-c1cccs1	10µM	2.7µM	0	0	0	0	3.8	?	16µM	9.2µM
Cc1ccc(COc2ccsc2-c2n[nH]c(=S)n2C)cc1	0	0	0	0	0	0	-	-	-	-
COC(C(=O)Nc1ccnn1C1CCN(Cc2cnn(C)c2)CC1)c1ccccc1 (stereo unspecified)	0	0	0	0	-	0	-	-	-	-
CC1=NOC(=O)/C1=C\c1ccc(-c2cc(Cl)ccc2Cl)o1	20µM	0.6µM	0	0	0	0	3	?	?	?
Cc1ccc(/C(O)=C2/C(=O)C(=O)OC2c2ccc(Cl)cc2)cc1 (stereo unspecified)	?	?	0	0	0	-	11.2	10µM	0	0
CN1C(=O)C(Cl)(Cl)C(=O)c2ccccc21	3.98µM	11.9µM	0	0	-74.8	-	3.36	?	0	0
COc1cccc(OCCSc2nc3ccccc3n2CC(=O)N2CCOCC2)c1	0	-	-	0	-	-	-	-	-	-
c1coc(-c2cc(C3CCNCC3)[nH]n2)c1	0	0	0	0	0	0	-	-	-	-
NCCCC[C@H](NC(=O)C1CCNCC1)c1nnc([C@@H](N)Cc2ccc(O)cc2)o1	0	0	0	?	0	0	-	-	-	-
O=C1ON=C(c2ccccc2)/C1=C/c1ccc(OS(=O)(=O)c2ccccc2)cc1	?	6µM	0	0	0	0	3.5	3.2µM	0	0
COCCn1c(C)cc(C2=NNC(=Nc3ccccc3F)SC2)c1C	0	0	0	0	0	0	-	-	-	-
CCNC(=S)N/N=C/c1cn(Cc2ccc(F)cc2)c2ccccc12	0	0	?	0	0	0	-	-	-	-
CC(=O)Nc1ccc(C2=NNC(=Nc3cccc(S(=O)(=O)N(C)C)c3)SC2)cc1	?	19µM	0	10µM	0	0	13	13µM	?	?
